Test [1] concerns the target Transient receptor potential cation channel subfamily V member 1 (Homo sapiens) (UniProt Q8NER1). Briefly: HTS Assay for Compounds that Act as Enhancers of the Vanilloid Receptor 1 (AID 488979). Also: 0% is about no effect. Put shortly:
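Calcium influx kinetics via Fluo-8 (480/520 nm) in TRPV1-expressing cells, 2000/well cultured overnight at 35.5C. Compound-alone read 3 min (agonist phase), followed by EC20 capsaicin challenge for 2 min (enhancer phase).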

The target of test [2] is Thyrotropin receptor (Homo sapiens) (UniProt P16473). Briefly: qHTS Assay for Antagonists of the Thyroid Stimulating Hormone Receptor (AID 488980). Also: series mostly up to about 58 µM; 0% is about no effect. Put shortly:
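HEK293 cells transfected with human TSHR, suspended in HEPES-buffered HBSS with 70 uM RO 20-1724, were treated with compounds plus TSH at EC80 (4 nM final). cAMP was measured by competitive HTRF (cryptate anti-cAMP antibody, cAMP-d2 acceptor).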
In general terms: qHTS replaces the single test concentration by a dilution series.

In test [3] the target is D(1A) dopamine receptor (Homo sapiens) (UniProt P21728). Description: HTS Assay for Allosteric Agonists of the Human D1 Dopamine Receptor: Primary Screen for Agonists (AID 488981). Also: 0% is about no effect. The gist of the method:
(§1)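 Calcium flux in an inducible, force-coupled HEK293 Trex D1 line (overnight at 30 C): agonist mode is the 180 s kinetic read after compound; potentiator mode is the following 180 s read after dopamine at EC20.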

Test [4] shares this target. Description: HTS Assay for Allosteric Agonists of the Human D1 Dopamine Receptor: Primary Screen for Potentiators (AID 488982). Also: 0% is about no effect. The gist of the method:
as §1

For test [5] the target is unchanged. Briefly: HTS Assay for Allosteric Agonists of the Human D1 Dopamine Receptor: Primary Screen for Antagonists (AID 488983).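 Also: calcium flux response to an EC80 dopamine challenge measured with no-wash dye; % is scaled to controls: 0 for no effect and ±100 for the full control effect; nearly all actives have a fitted effect of over 65% in size.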 Put shortly:
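Calcium flux readout, no-wash dye, inducible HEK293 T-REx D1 line (force-coupled). Compound added after 10 s baseline, 180 s kinetic read; then dopamine at EC80, further 180 s read.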

Test [6] is described as follows: Validation screen for small molecules that induce genotoxicity in human embryonic kidney (HEK293T) cells expressing luciferase-tagged ELG1 (AID 493106). Also: 0% is about no effect. Put shortly:
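qHTS format; 2,000 HEK293T ELG1-luc cells/well; 23 nL compound via pin tool; 16 hr, 37 °C/5% CO2; ONE-Glo, 30 min RT; luminescence read.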

Test [7] has as its target ATPase family AAA domain-containing protein 5 (Homo sapiens) (UniProt Q96QE3). Description: Validation screen for small molecules that inhibit ELG1-dependent DNA repair in human embryonic kidney (HEK293T) cells expressing luciferase-tagged ELG1 (AID 493107).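 Also: cells co-treated with the DNA-damaging agent 5-fluorouridine alongside compound; series mostly up to about 46 µM; % is scaled to controls: 0 for no effect and ±100 for the full control effect; inhibitors lower the ELG1-luciferase luminescence signal; nearly all actives have a fitted effect of over 70% in size.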 Put shortly: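 ELG1-luciferase HEK293T reporter; 5-fluorouridine + compound/DMSO, 16 hr, 37 °C, 5% CO2; ONE-Glo 30 min RT; luminescence read, qHTS format.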

Test [8] has as its target Thyrotropin-releasing hormone receptor (Homo sapiens) (UniProt P34981). Briefly: qHTS for Small Molecule Agonists and Allosteric Enhancers of Human TRH Receptor: Validation Screen for Agonists (AID 493127;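 active = calcium activation more than 3 SD above the typical response in the agonist read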;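 also: intracellular calcium rise by fluo-8 fluorescence before TRH EC20 addition; 0% is about no effect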). To be noted: TRH receptor agonist cell assay; at 2 µM; stronger effect = higher value. The gist of the method: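 Read-out: intracellular calcium release measured kinetically by FDSS (fluo-8, ex 480/em 530 nm), 1 reading/s after a 10-cycle baseline. TRHR cells, 2000/well, cultured 18 h at 33.5C, dye-loaded at room temp. Compound-evoked positive calcium signal flags agonists.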

Test [9] in a line: qHTS for Inhibitors of Cell Surface uPA Generation: Validation Assay (AID 493164).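 Also: RAW 264.7 macrophage cells exposed to compound for 18 h; 0% is about no effect.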 The gist of the method:
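Compounds are titrated over seven points (2.45 nM–38.3 uM final) onto pre-plated RAW 264.7 cells and incubated for 18 h. Retained intracellular ATP, measured with ATP-Lite, indicates blocked lethal factor entry.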

For test [10], the target named is Galactokinase (Homo sapiens) (UniProt P51570). Description: qHTS Validation Assay for Inhibitors of Human Galactokinase (GALK) (AID 493189). Also: 0% is about no effect. Put shortly:
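GALK (5 nM) with 35 uM ATP and 100 uM galactose in HEPES pH8.0, MgCl2, NaCl, DTT, BSA; 1 h at room temperature. Residual ATP read by Kinase-Glo Plus luminescence after 10 min.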

The nature of test [11]: Validation screen for small molecules that induce DNA re-replication in SW480 colon adenocarcinoma cells (AID 504364). Also: 0% is about no effect. Put shortly:
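Read-out: total Hoechst intensity of nuclei by fluorescence scanning imager; hits raise the fraction of nuclei with elevated DNA content. Cells received compound for 48 hr at 37 C before a 40 min stain.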

Test [12] has as its target Peptidyl-prolyl cis-trans isomerase NIMA-interacting 1 (Homo sapiens) (UniProt Q13526). Description: qHTS Validation Assay to Find Inhibitors of Pin1 (AID 504536; active = well fitted inhibition curve with a large enough effect in the polarisation, with a control signal flat, not every such curve was filed as active; the % refers to the polarisation;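 also: 0% = full Pin1 enzyme wells and -100% = no-enzyme wells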). The gist of the method:
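Fluorescence polarization competition: compounds (titration) displace HiFluor-488-labeled Pin1-1b peptide from Pin1 (0.3 uM final) in pH 7.5 HEPES buffer with DTT, 10 min at room temperature; %Activity normalized to no-enzyme wells, curves fitted.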

Test [13] deals with Phosphoglycerate kinase, glycosomal (Trypanosoma brucei brucei) (UniProt P07378). Description: qHTS Validation Assay to Find Inhibitors of Phosphoglycerate Kinase (AID 504547). Also: potency is read from the fitted curve at half-maximal effect. Put shortly:
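Luminescence end-point (Kinase-Glo Plus, 10 min) after a 60 min room-temperature coupled reaction. GAPDH at 100nM final supplies 1,3-BPG to PGK. Buffer: 100mM TEA pH 7.6, 5mM MgCl2, 0.01% Tween-20. Wells lacking PGK served as controls.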

Test [14] has as its target phosphoglycerate mutase (Leishmania major) (UniProt Q4Q090). Description: qHTS Validation Assay to Find Inhibitors of Phosphoglycerate Mutase (AID 504548). Also: series mostly up to about 58 µM; % is scaled to controls: 0 for no effect and ±100 for the full control effect. To be noted: Potency: inhibition qHTS. Put shortly:
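Lm PGAM at 1.25 nM final with substrate in 100 mM TEA pH 7.6, 5 mM MgCl2, 0.01% Tween-20; 45 min at room temperature. Kinase-GloPlus added, 10 min, end-point luminescence read.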

Test [15] deals with Ubiquitin carboxyl-terminal hydrolase 1 (Homo sapiens) (UniProt O94782). Description: Inhibitors of USP1/UAF1: Pilot qHTS (AID 504865).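 Also: rhodamine fluorescence freed from ubiquitin-rhodamine substrate followed over time; top concentration of the series differs between compounds; % is scaled to controls: 0 for no effect and ±100 for the full control effect; nearly all actives have a fitted effect of over 35% in size.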 Put shortly: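 USP1/UAF1 complex (1nM) preincubated with compound 15 min at room temperature, then Ub-Rho substrate (150nM final) added. Fluorescence read kinetically at 480/540 nm, 6 reads every 60 seconds. Buffer: 50mM HEPES pH 7.8, 0.5mM EDTA, 0.1 mg/ml BSA, 1mM TCEP, 0.01% Tween-20.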

The nature of test [16]: qHTS for Inhibitors of ATXN expression: Validation of Cytotoxic Assay (AID 588349). Also: % is scaled to controls: 0 for no effect and ±100 for the full control effect. Put shortly: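 Cytotoxicity counter-screen: HEK293 cells exposed to compound titrations, 72 hr, 37 degrees C. Read-out is intracellular ATP (CellTiter Glo luminescence) as a viability measure.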
Test [17] can be described thus: qHTS for Inhibitors of ATXN expression: Validation (AID 588378). Also: series mostly up to about 57 µM; % is scaled to controls: 0 for no effect and ±100 for the full control effect; nearly all actives have a fitted effect of over 75% in size. The gist of the method: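 Luminescence from an ATXN2-FFLuc reporter in HEK293 cells served as read-out after 24 h compound treatment at 37 degrees C; CellTiter-Fluor fluorescence was recorded first to assess viability.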
A short description of test [18]: Nrf2 qHTS screen for inhibitors: Validation (AID 493153; active = well fitted inhibition curve with a large enough effect in the main read-out, with a control signal flat, not every such curve was filed as active). To be noted: Potency: luciferase luminescence; viability change: measured here: cytotoxicity max response. The gist of the method: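 Concentration-response test in A549 ARE_Fluc reporter cells (5% FBS OPTI-MEM), compound exposure 18-24 h at 37°C, 5% CO2. Cell viability measured first by CellTiter-Fluor fluorescence; ARE-driven luciferase luminescence then measured as Nrf2 activity.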

Records with an inconclusive call do not appear. The source made the active and inactive calls. Unless noted, calls follow the shape of the dose curve; as a rule, active = well fitted curve in the direction sought with a large enough effect; inconclusive = small, poorly fitted or top-dose-only effect, or another doubt; inactive = no such curve, though single readings can be large; an effect the other way counts as inactive or inconclusive.

Chain of Galactokinase (Homo sapiens) (P51570 whole entry, looked up): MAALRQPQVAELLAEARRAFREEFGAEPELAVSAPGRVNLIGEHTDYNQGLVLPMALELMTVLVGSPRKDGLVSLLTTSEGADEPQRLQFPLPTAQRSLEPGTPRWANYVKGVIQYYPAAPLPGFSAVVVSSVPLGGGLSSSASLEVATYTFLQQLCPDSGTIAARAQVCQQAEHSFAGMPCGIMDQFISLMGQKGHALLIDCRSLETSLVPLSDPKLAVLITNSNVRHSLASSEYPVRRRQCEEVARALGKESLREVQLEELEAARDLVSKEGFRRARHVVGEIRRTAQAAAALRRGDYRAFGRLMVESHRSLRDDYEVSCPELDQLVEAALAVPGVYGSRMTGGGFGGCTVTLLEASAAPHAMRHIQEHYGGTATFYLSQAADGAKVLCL
Chain of Peptidyl-prolyl cis-trans isomerase NIMA-interacting 1 (Homo sapiens) (Q13526 whole entry, looked up): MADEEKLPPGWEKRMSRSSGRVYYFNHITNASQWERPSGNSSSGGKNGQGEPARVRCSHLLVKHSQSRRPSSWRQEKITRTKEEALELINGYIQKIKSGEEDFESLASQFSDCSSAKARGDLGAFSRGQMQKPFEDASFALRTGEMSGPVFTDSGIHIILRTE
Chain of D(1A) dopamine receptor (Homo sapiens) (P21728 whole entry, looked up): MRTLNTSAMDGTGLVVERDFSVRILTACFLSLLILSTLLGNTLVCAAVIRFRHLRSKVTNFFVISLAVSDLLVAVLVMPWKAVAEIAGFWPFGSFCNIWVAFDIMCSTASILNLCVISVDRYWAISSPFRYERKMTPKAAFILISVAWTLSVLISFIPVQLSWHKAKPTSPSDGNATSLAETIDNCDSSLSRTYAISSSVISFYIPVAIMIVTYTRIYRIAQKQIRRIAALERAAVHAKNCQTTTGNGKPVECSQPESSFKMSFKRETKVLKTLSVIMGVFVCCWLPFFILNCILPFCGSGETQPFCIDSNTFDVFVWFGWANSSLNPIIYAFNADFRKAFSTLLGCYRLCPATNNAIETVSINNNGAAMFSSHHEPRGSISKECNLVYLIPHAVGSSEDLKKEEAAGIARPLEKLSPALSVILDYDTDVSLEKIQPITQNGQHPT
Chain of Thyrotropin-releasing hormone receptor (Homo sapiens) (P34981 whole entry, looked up): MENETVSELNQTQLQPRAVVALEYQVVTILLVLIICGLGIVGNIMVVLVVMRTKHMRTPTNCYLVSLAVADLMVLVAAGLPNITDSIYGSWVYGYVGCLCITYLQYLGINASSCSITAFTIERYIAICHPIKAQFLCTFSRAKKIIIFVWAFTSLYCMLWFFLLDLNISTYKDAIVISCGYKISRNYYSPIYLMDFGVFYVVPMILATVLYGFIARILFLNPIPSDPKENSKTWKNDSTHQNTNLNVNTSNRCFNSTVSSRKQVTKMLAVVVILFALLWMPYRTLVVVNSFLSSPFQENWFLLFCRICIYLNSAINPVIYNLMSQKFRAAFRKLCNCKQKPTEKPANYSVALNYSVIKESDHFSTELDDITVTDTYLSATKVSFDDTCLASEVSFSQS
Chain of Thyrotropin receptor (Homo sapiens) (P16473 whole entry, looked up): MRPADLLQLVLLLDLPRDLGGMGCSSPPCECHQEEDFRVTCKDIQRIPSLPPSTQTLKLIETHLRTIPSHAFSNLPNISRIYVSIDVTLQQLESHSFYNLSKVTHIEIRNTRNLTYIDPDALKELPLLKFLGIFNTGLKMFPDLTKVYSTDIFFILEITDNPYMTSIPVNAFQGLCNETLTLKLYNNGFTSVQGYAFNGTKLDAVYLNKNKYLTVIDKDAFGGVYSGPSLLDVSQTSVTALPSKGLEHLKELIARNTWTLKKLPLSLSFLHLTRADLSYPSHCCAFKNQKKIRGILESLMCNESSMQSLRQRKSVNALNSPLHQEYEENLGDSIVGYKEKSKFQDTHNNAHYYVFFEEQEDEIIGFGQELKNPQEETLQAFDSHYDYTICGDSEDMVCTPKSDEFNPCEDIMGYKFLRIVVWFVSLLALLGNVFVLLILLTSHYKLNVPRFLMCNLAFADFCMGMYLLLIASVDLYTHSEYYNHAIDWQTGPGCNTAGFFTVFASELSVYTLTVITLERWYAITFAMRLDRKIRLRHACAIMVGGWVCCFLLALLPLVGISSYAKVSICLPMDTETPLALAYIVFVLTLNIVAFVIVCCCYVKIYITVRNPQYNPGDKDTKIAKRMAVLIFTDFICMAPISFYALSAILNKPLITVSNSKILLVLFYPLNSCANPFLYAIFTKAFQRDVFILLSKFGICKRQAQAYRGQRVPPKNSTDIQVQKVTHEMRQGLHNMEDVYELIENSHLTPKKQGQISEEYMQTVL
Chain of Phosphoglycerate kinase, glycosomal (Trypanosoma brucei brucei) (P07378 whole entry, looked up): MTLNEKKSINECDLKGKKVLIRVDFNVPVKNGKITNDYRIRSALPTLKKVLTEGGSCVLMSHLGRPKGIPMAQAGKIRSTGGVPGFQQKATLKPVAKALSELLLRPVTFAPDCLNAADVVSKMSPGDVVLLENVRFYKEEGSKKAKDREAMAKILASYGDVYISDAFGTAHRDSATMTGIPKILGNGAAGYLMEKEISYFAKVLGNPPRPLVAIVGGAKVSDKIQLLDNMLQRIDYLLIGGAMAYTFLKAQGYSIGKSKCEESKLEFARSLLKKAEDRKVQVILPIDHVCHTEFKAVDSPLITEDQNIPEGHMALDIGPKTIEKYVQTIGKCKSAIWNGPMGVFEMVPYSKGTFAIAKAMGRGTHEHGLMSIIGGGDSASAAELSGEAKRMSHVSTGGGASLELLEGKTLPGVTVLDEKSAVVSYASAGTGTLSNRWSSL
Chain of ATPase family AAA domain-containing protein 5 (Homo sapiens) (Q96QE3 whole entry, looked up, the tested form may be a part): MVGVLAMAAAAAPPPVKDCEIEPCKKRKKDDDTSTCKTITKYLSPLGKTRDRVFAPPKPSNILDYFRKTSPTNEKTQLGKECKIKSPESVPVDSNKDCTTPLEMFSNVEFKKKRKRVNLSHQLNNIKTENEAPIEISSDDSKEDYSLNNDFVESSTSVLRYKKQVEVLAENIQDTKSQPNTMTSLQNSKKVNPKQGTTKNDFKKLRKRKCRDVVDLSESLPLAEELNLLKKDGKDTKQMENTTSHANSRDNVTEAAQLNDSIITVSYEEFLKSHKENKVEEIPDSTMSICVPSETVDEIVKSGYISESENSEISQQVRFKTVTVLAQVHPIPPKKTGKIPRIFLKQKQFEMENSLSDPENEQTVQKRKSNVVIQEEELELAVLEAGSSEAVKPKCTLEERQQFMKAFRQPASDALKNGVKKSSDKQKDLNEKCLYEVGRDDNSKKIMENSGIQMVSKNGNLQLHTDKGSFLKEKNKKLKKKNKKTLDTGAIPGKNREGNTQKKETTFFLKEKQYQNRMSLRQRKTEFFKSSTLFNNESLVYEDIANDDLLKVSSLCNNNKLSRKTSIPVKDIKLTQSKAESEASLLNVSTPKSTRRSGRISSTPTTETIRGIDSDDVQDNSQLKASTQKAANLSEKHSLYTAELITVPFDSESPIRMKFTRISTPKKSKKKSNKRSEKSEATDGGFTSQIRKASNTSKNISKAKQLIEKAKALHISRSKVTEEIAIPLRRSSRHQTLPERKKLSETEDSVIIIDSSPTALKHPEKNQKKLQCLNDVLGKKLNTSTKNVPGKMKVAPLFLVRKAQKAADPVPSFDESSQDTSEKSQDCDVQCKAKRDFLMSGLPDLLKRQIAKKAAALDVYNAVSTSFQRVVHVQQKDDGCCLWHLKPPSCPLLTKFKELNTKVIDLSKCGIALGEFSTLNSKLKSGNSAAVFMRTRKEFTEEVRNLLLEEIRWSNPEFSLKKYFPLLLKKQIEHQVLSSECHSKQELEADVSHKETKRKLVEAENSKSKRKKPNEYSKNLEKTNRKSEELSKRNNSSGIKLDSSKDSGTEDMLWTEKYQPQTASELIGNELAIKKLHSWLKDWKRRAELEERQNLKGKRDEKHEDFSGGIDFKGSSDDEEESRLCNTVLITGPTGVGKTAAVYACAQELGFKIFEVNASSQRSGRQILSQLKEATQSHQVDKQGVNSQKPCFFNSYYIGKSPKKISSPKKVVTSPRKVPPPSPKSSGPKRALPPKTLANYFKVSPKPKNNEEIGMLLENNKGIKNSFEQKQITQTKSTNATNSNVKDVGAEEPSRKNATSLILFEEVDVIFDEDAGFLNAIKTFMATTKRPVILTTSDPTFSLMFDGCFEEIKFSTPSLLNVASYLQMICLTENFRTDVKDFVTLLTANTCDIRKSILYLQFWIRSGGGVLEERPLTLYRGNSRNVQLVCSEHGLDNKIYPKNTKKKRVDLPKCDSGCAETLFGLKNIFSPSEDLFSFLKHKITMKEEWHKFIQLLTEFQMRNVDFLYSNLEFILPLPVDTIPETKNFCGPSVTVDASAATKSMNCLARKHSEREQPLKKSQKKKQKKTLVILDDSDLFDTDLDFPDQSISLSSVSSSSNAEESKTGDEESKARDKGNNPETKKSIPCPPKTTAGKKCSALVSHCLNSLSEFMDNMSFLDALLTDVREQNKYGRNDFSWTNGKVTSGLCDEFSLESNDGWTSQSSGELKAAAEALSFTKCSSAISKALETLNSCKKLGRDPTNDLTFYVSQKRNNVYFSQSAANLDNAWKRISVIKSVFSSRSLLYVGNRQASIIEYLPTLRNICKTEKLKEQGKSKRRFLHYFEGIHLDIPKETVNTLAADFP
Chain of phosphoglycerate mutase (Leishmania major) (Q4Q090 1-553): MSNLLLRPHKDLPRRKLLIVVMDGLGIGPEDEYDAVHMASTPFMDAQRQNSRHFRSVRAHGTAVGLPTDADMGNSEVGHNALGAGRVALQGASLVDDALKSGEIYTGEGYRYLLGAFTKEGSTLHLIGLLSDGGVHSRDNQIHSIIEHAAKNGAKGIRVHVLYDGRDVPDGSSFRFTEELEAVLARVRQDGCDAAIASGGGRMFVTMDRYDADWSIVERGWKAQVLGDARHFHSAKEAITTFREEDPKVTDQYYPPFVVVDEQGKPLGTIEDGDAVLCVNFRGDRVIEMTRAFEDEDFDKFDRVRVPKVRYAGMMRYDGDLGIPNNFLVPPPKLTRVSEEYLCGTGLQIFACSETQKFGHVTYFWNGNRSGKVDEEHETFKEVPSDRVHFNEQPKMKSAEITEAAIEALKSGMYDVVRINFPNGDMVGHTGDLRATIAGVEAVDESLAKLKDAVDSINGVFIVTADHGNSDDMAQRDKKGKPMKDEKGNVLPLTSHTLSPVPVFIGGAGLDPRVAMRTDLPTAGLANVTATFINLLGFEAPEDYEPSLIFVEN

As to `COc1ccc2c(c1)c(CC(=O)O)c(C)n2C(=O)c1ccccc1`, the outcome in test [1], in [2] and in test [9] was inactive. Further, the Potency result in [3], in test [4], in test [5], in test [6], in test [7] and in [10] was “inactive” each time. The Potency result in [11], in [12], in [13], in test [14], in test [15] and in test [16] was “inactive” throughout. The Potency result in test [17] is “inactive”. Also, the activation in test [8] was 0.812% (inactive).
`O=c1[nH]ccc2c(O)cccc12`: the result in [1], in [2] and in test [9] was inactive. Also, the Potency entry in test [3], in test [4], in [5], in test [6], in test [7] and in test [18] was “inactive” in each case. Further, the Potency result in test [10], in [11], in test [13], in test [14], in [15] and in test [17] was “inactive” throughout. Moreover, the activation in test [8] was 1.12% (inactive). In test [18], the viability change is -2.46%.
Take `O=c1cc(O)cc(/C=C/c2ccc(O)c(O)c2)o1`: the outcome in test [1], in test [2] and in test [9] was inactive. Besides, the Potency result in test [3], in test [4], in [5], in test [6], in test [7] and in test [18] was “inactive” throughout. Also, the Potency result in test [10], in test [11], in [14], in test [15], in [16] and in [17] was “inactive” each time. Also, the activation in test [8] was -0.438% (inactive). The viability change in [18] was -8.55%. Also, the Potency in test [13] was 1690 nM (active).
As for `Cn1c(=O)c2c(nc(/C=C/c3cccc(Cl)c3)n2C)n(C)c1=O`, the result in [1], in test [2] and in test [9] was inactive. In addition, the Potency result in test [3], in test [4], in test [5], in [6], in [7] and in [10] was “inactive” throughout. The Potency result in test [11], in test [12], in [13], in test [14], in [16] and in test [17] was “inactive” each time. For the same compound, the activation in test [8] was -2.88% (inactive).
Regarding `CSC(N)=NCCC[C@H](N)C(=O)O`, the result in test [1], in test [2] and in test [9] was inactive. In addition, the Potency entry in test [3], in test [4], in [5], in test [6], in test [7] and in [18] was “inactive” each time. For the same compound, the Potency entry in [10], in test [11], in test [12], in test [13], in [15] and in [16] was “inactive” in each case. Also, the Potency entry in [17] is “inactive”. In addition, in test [8], the activation was 0.75% (inactive). Further, the viability change in test [18] is -16.2%.
Consider `NCC(O)(CS(=O)(=O)O)c1ccc(Cl)cc1` (stereo not drawn), for which the outcome in test [1], in test [2] and in [9] was inactive. For the same compound, the Potency result in test [3], in [4], in test [5], in test [6], in test [7] and in test [10] was “inactive” in each case. For the same compound, the Potency entry in test [11], in [12], in [13], in test [14], in test [15] and in test [16] was “inactive” each time. In addition, in test [17], the Potency result was “inactive”. Further, the activation in test [8] was 0.25% (inactive).
On to `NCCCCN=C(N)N`, for which the result in [1], in test [2] and in test [9] was inactive. The Potency result in [3], in test [4], in [5], in test [6], in test [7] and in test [10] was “inactive” throughout. Further, the Potency entry in test [11], in test [12], in [13], in [14], in test [15] and in [16] was “inactive” each time. Moreover, the Potency result in [17] is “inactive”. Moreover, in test [8], the activation was 0.812% (inactive).
For `Cn1cc(C(F)(F)F)nc1-c1ccc(OCC(O)CNCCOc2ccc(O)c(C(N)=O)c2)cc1` (stereo not drawn), the result in test [1], in test [2] and in test [9] was inactive. In addition, the Potency entry in test [3], in test [4], in [5], in test [6], in test [7] and in test [18] was “inactive” in each case. Also, the Potency result in [10], in test [11], in [12], in [14], in [15] and in test [16] was “inactive” in each case. Besides, the Potency result in test [17] was “inactive”. In addition, the activation in test [8] is 1.5% (inactive). In addition, the viability change in [18] was found to be 6.58%.
